Records with an inconclusive call do not appear. Active and inactive are the calls of the source. Rule for the calls: active = hit-call score of the fitted dose curve at least 0.9, where 1 is the maximum; inconclusive = response in the unintended direction; inactive = score below 0.9.
Assays:
[1] = TOX21_p53_BLA_p2_viability: Viability Assessment in the Tox21 HCT-116 p53 Agonism Beta-lactamase Assay, Phase 2 (AID 2283591);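 note: compound exposure lasted 16 h at 37 °C; actives lower the ATP signal meaning cytotoxicity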
Outline: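 HCT-116 p53-bla cells (4000/well) rested 5 h at 37C, then received compounds in DMSO (217-fold dilution) for 16 h at 37C, 5% CO2. After the CCF4 read, CellTiter-Glo was added; ATP luminescence was read after 30 min at room temperature.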

[2] = biological target: Cellular tumor antigen p53 (Homo sapiens) (UniProt P04637); assay: TOX21_p53_BLA_p2_ratio: Tox21 HCT-116 p53 Agonism Beta-lactamase Assay, Ratio, Phase 2 (AID 2283592)
Outline: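 HCT116 cells carrying a p53-responsive beta-lactamase reporter were plated, incubated 5 h at 37C, then dosed with compounds in DMSO (217-fold dilution) for 16 h. CCF4-AM substrate was added for 2 h at room temperature; the 460/530 nm emission ratio gave gain-of-signal activity relative to DMSO.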

[3] = biological target: Cellular tumor antigen p53 (Homo sapiens) (UniProt P04637); assay: TOX21_p53_BLA_p3_ratio: Tox21 HCT-116 p53 Agonism Beta-lactamase Assay, Ratio, Phase 3 (AID 2283596)
Outline: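 HCT116 p53-bla cells (4000/well) given compound in DMSO (217-fold dilution) after 5 h, incubated 16 h at 37C. CCF4-AM substrate 2 h at room temperature; 460/530 nm emission ratio, gain fitted against DMSO.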

[4] = TOX21_p53_BLA_p4_viability: Viability Assessment in the Tox21 HCT-116 p53 Agonism Beta-lactamase Assay, Phase 4 (AID 2283597);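 note: hits lower the luminescence signal meaning cytotoxicity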
Outline: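 HCT116 p53-bla cells (4000/well) rested 5 h at 37C, then received compounds in DMSO (217-fold dilution) for 16 h at 37C, 5% CO2. CellTiter-Glo was added after the CCF4-AM read, and luminescence was read after 30 min at room temperature.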

[5] = biological target: Cellular tumor antigen p53 (Homo sapiens) (UniProt P04637); assay: TOX21_p53_BLA_p5_ratio: Tox21 HCT-116 p53 Agonism Beta-lactamase Assay, Ratio, Phase 5 (AID 2283599)
Outline: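 HCT-116 cells carrying a p53-inducible beta-lactamase reporter were seeded at 4000 cells/well and dosed after 5 h with compound in DMSO (217-fold dilution). After 16 h at 37C, CCF4-AM substrate was added for 2 h, and the 460/530 nm emission ratio was scored as gain-of-signal versus DMSO.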

[6] = TOX21_p53_BLA_p5_viability: Viability Assessment in the Tox21 HCT-116 p53 Agonism Beta-lactamase Assay, Phase 5 (AID 2283600)
Outline: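 Cells were plated at 4000/well, rested 5 h at 37C, then given compounds in DMSO (217-fold dilution) for 16 h at 37C, 5% CO2. Following the CCF4-AM beta-lactamase read, CellTiter-Glo was added and luminescence was read after 30 min at room temperature.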

[7] = biological target: Cellular tumor antigen p53 (Homo sapiens) (UniProt P04637); assay: TOX21_p53_BLA_p4_ratio: Tox21 HCT-116 p53 Agonism Beta-lactamase Assay, Ratio, Phase 4 (AID 2283601)
Outline: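 HCT116 cells carrying an inducible beta-lactamase reporter were plated at 4000 cells/well, rested 5 h, then exposed to compounds in DMSO (217-fold dilution) for 16 h at 37C. CCF4-AM substrate was loaded 2 h at room temperature; 460/530 nm emission ratio scored gain-of-signal versus DMSO.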

Sequence of Cellular tumor antigen p53 (Homo sapiens) (P04637 whole entry, looked up): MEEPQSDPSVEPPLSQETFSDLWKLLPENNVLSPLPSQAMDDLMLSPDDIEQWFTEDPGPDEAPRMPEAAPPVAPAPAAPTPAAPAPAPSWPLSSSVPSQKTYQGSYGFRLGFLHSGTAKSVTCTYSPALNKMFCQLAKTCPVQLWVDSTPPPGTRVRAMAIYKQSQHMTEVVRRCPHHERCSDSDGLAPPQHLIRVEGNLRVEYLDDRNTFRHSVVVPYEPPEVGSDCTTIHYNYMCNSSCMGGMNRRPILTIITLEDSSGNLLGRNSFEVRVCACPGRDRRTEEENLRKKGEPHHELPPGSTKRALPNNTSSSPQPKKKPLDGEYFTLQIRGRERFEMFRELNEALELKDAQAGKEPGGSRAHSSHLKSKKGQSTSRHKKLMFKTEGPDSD

Row | Structure (SMILES) | outcome [1] | outcome [2] | outcome [3] | outcome [4] | outcome [5] | outcome [6] | outcome [7] | AC50 [2] | AC50 [3] | AC50 [7]
1 | CS(=O)(=O)c1ccc([C@@H](O)[C@@H](CO)NC(=O)C(Cl)Cl)cc1 | inactive | inactive | inactive | inactive | inactive | inactive | inactive |  |  | 
2 | CCC=CC#N | inactive | inactive | inactive | inactive | inactive | inactive | inactive |  |  | 
3 | C=C1C[C@@]23CC[C@H]4[C@@](C)(CCC[C@@]4(C)C(=O)O[C@@H]4O[C@H](CO)[C@@H](O)[C@H](O)[C@H]4O)[C@@H]2CC[C@]1(O[C@@H]1O[C@H](CO)[C@@H](O)[C@H](O[C@@H]2O[C@H](CO)[C@@H](O)[C@H](O)[C@H]2O)[C@H]1O[C@@H]1O[C@H](CO)[C@@H](O)[C@H](O)[C@H]1O)C3 | inactive | inactive | inactive | inactive | inactive | inactive | inactive |  |  | 
4 | CCCCCCCCCCCCCCCCCCCCCC(=O)Nc1ccn([C@@H]2O[C@H](CO)[C@@H](O)[C@@H]2O)c(=O)n1 | inactive |  |  | inactive | inactive | inactive |  | 19 µM (active) | 23 µM (active) | 14.3 µM (active)
5 | CC(C)[N+]1(C)[C@@H]2CC[C@H]1CC(OC(=O)C(CO)c1ccccc1)C2 (stereo not given in full) | inactive | inactive | inactive | inactive | inactive | inactive | inactive |  |  | 
